Laboratory results taken from PubChem BioAssay (NCI).
About 83,000 compounds went through this panel and 20% of them were active in at least one assay; those are over-represented in the sample as a whole.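 Assay: single dose, 48 h. Readout: percent growth (0 = no net growth; negative = cell death). Active: <10.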 Unmarked numbers belong to inactive results. Activity calls are given as the source filed them.

How the values were obtained:
Test in all cases: NCI-60 one-dose screen, 48 h (100 = growth as untreated, 0 = no growth, -100 = all killed)
Details in all cases: 10 µM unless noted
[1] = tested on: SR leukemia
[2] = tested on: RPMI-8226 leukemia
[3] = tested on: OVCAR-8 ovarian
[4] = tested on: OVCAR-5 ovarian
[5] = tested on: OVCAR-4 ovarian
[6] = tested on: SK-OV-3 ovarian
[7] = tested on: IGROV1 ovarian
[8] = tested on: OVCAR-3 ovarian
[9] = tested on: HS 578T breast
[10] = tested on: NCI/ADR-RES ovarian

Row | Structure (SMILES) | growth [1] | growth [2] | growth [3] | growth [4] | growth [5] | growth [6] | growth [7] | growth [8] | growth [9] | growth [10]
1 | CCN1CCN(c2cc(C)nc(N(CCNc3ccnc4cc(Cl)ccc34)Cc3ccc4c(c3)OCO4)n2)CC1 | -44.9% (active) | -19.3% (active) | 3.09% (active) | 40.5% | 19.8% | -16.2% (active) | 10.2% | -55.8% (active) | 30% | -13.9% (active)
2 | Cc1cccc(-c2nc(Nc3ccc4ncsc4c3)c3ccccc3n2)n1 | 69.2% | 30.6% | 53.4% | 97.7% | 30.7% | 113% | 16.6% | 10.1% | 116% | 86.9%
3 | Nc1nc(N)c2c(n1)NC(c1cccc(Nc3ccnc4cc(C(F)(F)F)ccc34)c1)CC(c1ccccc1)=N2 (stereo not given) | 4.11% (active) | 9.67% (active) | 63% | 113% | 57.8% | 65.3% | 59.4% | 45.3% | 53.7% | 70.2%
4 | Cc1cccc(Oc2ccc(Nc3ncnc4ccc(NC(=O)CN5CCN(C)CC5)cc34)cc2Cl)c1 | 4.43% (active) | -27.9% (active) | 13.2% | 68.2% | -13.5% (active) | 6.73% (active) | -21.9% (active) | 10.1% | -2.13% (active) | 46.9%
5 | COc1ccc(C2CC(c3cc(OC)c(OC)c(OC)c3)=NO2)cc1OCCCCOc1cc2c(cc1OC)C(=O)N1CCC[C@H]1C=N2 (stereo not given in full) | -18.1% (active) | 17.1% | 26.1% | 17.9% | 13.8% | 22% | -21.5% (active) | 0.847% (active) | 0.334% (active) | 19.8%
6 | Cc1ccc2nc(-c3ccc(C(=O)NNC(=S)Nc4ccccc4)cc3)[nH]c2c1 | 88.6% | 85.1% | 95.7% | 98.3% | 88.2% | 98.3% | 86.4% | 95% | 111% | 100%
7 | COc1ccc2c(c1)c(-c1nc(-c3c[nH]c4ncccc34)cs1)cn2CCO | 37.8% | 39.9% | 56.2% | 68.2% | 42.1% | 30% | 43.4% | 78.7% | 33.5% | 76%
8 | CCN1CCN(CC(=O)Nc2ccc(-c3cn4c(n3)sc3cc(Oc5ccnc(C(=O)NC)c5)ccc34)cc2)CC1 | -16.9% (active) | 59.2% | 92.4% | 91.2% | 87.5% | 44.8% | 84.8% | 88.8% | 94% | 89%
9 | C=CN(C(=O)N1CCN(c2cc3c(cc2F)c(=O)c(C(=O)O)cn3C2CC2)CC1)c1nc(-c2ccc(OC)cc2)cs1 | 20.4% | -6.11% (active) | 14.3% | 33.8% | 35.3% | 17.6% | 39.6% | 13.7% | 20.3% | 37.6%
10 | CN(C)CCCC1(c2ccc(F)cc2)OCc2cc(-c3ccc4cc[nH]c4c3)ccc21 (stereo not given) | -2.82% (active) | 36.7% | 57.9% | 84.4% | 44.4% | 90.2% | 23% | 45.6% | 54.6% | 56.8%
11 | COc1ccc(/C=C/C(=O)c2ccc(NC(=O)CSc3nc4c([nH]3)c(=O)n(C)c(=O)n4C)cc2)cc1OC | 36.6% | 85.9% | 89.7% | 83.9% | 72.6% | 102% | 71.3% | 70% | 81.3% | 96.1%
12 | CCN1C2CCC1/C(=C\c1ccc(F)cc1)C(=O)/C2=C/c1ccc(F)cc1 | 24.5% | 18.5% | 12.5% | 73.4% | 47.3% | 62% | 45.7% | 11% | 66.3% | 17.4%
13 | O=C(CCCCCCN1CC(=O)N2[C@H](c3ccc(Br)cc3)c3[nH]c4ccccc4c3C[C@@H]2C1=O)NO | 24% | 18% | 41.2% | 40.5% | 67.5% | 49.5% | 23.9% | 41.5% | 53% | 89.6%
14 | CC[C@]12C=CCN3CC[C@@]4(c5ccc(OC)cc5N(C)[C@H]4[C@@](O)(C(=O)OC)[C@@H]1OC(=O)CCC[P+](c1ccccc1)(c1ccccc1)c1ccccc1)[C@@H]32 | 9.57% (active) | -12.6% (active) | 3.13% (active) | 21.4% | -3.58% (active) | -21% (active) | -0.0574% (active) | -2.49% (active) | 25.5% | 100%
15 | COC(=O)c1c2c(n3ccccc13)C(=O)c1ccccc1C2=O | 38.7% | 68.3% | 45% | 116% | 77.3% | 94.8% | 57.5% | 55.7% | 73.7% | 65.4%
16 | COc1ccc(C#Cc2ccc(=O)oc2-c2cc(OC)c(OC)c(OC)c2)cc1O | 13.7% | 18.2% | 69.6% | 43% | 69% | 47.2% | 37.5% | -4.92% (active) | 54.5% | 19.6%
17 | FC(F)(F)c1ccc(Cn2cc(CSc3nc4ccccc4s3)nn2)cc1 | 96.3% | 96.7% | 91% | 98.6% | 94.8% | 104% | 97.7% | 105% | 88.6% | 95.7%
18 | N#Cc1cccc(C2C3=C(COC3=O)N(CCO)c3cc4c(cc32)OCO4)c1 (stereo not given) | 15.3% | 19.2% | 35.6% | 69.5% | 70.9% | 23% | 42.1% | 3.12% (active) | 20.2% | 57.3%
19 | COc1cc(Cl)c(C)cc1NC(=O)c1cc2ccccc2cc1O | 8.6% (active) | 7.23% (active) | 11.9% | 20% | 20.7% | 14.8% | 11.9% | 6.37% (active) | 23.8% | 0.336% (active)
20 | CCn1c(-c2cc3c([nH]c4ccccc43)c(-c3cccc(O)c3)n2)n[nH]c1=S | -3.76% (active) | 19.3% | 40.8% | 98.1% | 54.8% | 55.8% | 53.7% | 28.9% | 28.1% | 64.8%
21 | NC(=O)c1c(NC(=O)c2cccc(C(F)(F)F)c2)sc2c1CCC(=O)C2 | -13.2% (active) | -22.5% (active) | 13.6% | 12.8% | -92.2% (active) | 1.42% (active) | -6.14% (active) | -37.6% (active) | 9.53% (active) | -2.23% (active)
22 | COc1ccc2c(c1)c(/C(O)=C1\COC(=O)C1=O)cn2Cc1ccc(F)cc1 | 136% | 72.1% | 111% | 98% | 97.1% | 110% | 44% | 107% | 109% | 107%
23 | Cc1ccc(-c2nc3nc(-c4ccccc4)nc(N4CCCN(S(C)(=O)=O)CC4)c3o2)cc1 | 30.8% | 92.5% | 50.7% | 92.5% | 48.2% | 81.3% | 75.7% | 83.4% | 86.5% | 56.2%
24 | Cc1ccc(CNc2c3ccccc3nc3ccccc23)cc1 | -0.81% (active) | -11% (active) | 21.8% | 38.1% | 24.5% | 46.9% | 19.4% | 34.1% | 38.5% | 26.1%
25 | O=C(Cn1nnc2ccccc21)N/N=C/c1c[nH]c2ccccc12 | 18.3% | 45% | 44.8% | 71.9% | 82% | 65.7% | 54.1% | 22.4% | 57.5% | 47.6%
26 | CC(=O)Oc1ccc(OC(C)=O)c2ccccc12 | 56.8% | 6.57% (active) | 48.8% | 98.4% | -96.4% (active) | 102% | 68.5% | 59.7% | 109% | 64.5%
27 | FC(F)(F)Oc1cccc(-c2cnc3ccc(-c4ccncc4)nn23)c1 | 4.36% (active) | 15.9% | 14.3% | 16.5% | 47% | -19.3% (active) | 12.1% | 8.85% (active) | 23.4% | 11.6%
